Assay outcomes deposited in PubChem BioAssay by several laboratories.
PGE2 EP2 inh: EP2 receptor (human) inhibition | P43116 | C6 glioma cells expressing human EP2, cAMP TR-FRET; cells stimulated with saturating PGE2 | inhibition, % at 25 µM | 260,000 compounds, 0.52% hits;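 active means percent inhibition above 40 after rounding to a whole number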;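 further: rat C6 glioma host cells with rolipram phosphodiesterase inhibitor present; the protocol text gives 20 µM as final concentration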
Target sequence (P43116 whole entry, looked up): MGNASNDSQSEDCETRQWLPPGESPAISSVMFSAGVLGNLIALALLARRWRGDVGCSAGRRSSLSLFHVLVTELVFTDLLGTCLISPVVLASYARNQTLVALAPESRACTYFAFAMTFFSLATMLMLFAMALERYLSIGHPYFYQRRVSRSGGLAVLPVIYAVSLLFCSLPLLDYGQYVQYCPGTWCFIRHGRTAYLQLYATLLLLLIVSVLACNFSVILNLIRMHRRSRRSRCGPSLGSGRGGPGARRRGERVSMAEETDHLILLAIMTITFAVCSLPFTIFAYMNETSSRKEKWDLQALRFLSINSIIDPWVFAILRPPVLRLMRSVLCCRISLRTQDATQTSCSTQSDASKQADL
Furin inh: blocks human furin protease activity | 220,000 compounds, 0.061% hits | purified furin, fluorogenic substrate cleavage | P09958 | inhibition, % at 20 µM or 30 µM; in the data active means inhibition above about 25%
HSV augment: HSV replication enhancement | HSV replication augmentation in cells, fold increase | maximum fold increase | 220,000 compounds, 0.005% hits | AID 1956; in the data active means maximum fold increase above about 1.5; inconclusive means no clear call, values can overlap the other calls; tested in PC3 cells
EP2 modulator: modulators of human EP2 prostaglandin E2 receptor; EP2-expressing cells, cAMP HTRF FRET, PGE2 co-stimulation; induction, % at 25 µM; 260,000 compounds, 0.83% hits;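 active means compounds whose cAMP rise, as percent of the full-agonist control response, exceeds 60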;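 further: rat C6 glioma line stably carrying human EP2 under a CMV promoter; the protocol text gives 20 µM as final concentration; 100% = response of wells given 1 µM PGE2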
Pf gamet viab: kills late stage P. falciparum gametocytes; AID 743093; P. falciparum stage V gametocytes, ATP luminescence, 24 h; 150,000 compounds, 0.065% hits; inhibition, % at 10.9 µM;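 active means inhibition above the mean plus 3 SD of compounds within the control limits, set per campaign, cut at about 38% in these data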;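 further: 0% = DMSO wells and 100% = medium only without gametocytes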
EP2 cAMP induct: human EP2 receptor cAMP induction, negative in counter-screens; shares compounds with EP2 modulator; C6 glioma EP2 cells, cAMP HTRF induction; plus low (about EC15) PGE2 agonist; calls only at 20 µM (by protocol); 1,300 compounds, 47% hits;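 active means cAMP induction above 50% in the main assay while under 30% in all four parallel counter assays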;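 further: rat C6 glioma cells stably expressing human EP2 receptor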
* = called active by the depositor; i = inactive; ? = inconclusive; . = no result given; + = active, no number; ! = not confirmed by another sample. Shown are actives, neighbours in structure and some others; about 1.4% of the full set was active somewhere.

SMILES	PGE2 EP2 inh	Furin inh	HSV augment	EP2 modulator	Pf gamet viab	EP2 cAMP induct
NCCNc1ccc([N+](=O)[O-])c(Sc2nc3ccccc3[nH]2)c1	7	-2	i	26	9	.
COc1cc(OC)cc(-c2nc(N)n[nH]2)c1	17	-8	i	68*	21	i
CCCCNC(=O)CC(NS(=O)(=O)c1ccc(C)cc1)c1ccco1 (centres undefined)	10	-21	i	14	-20	.
O=C(O)c1cc2cc(F)ccc2[nH]1	12	-14	i	113*!	.	i
Nc1c(C(=O)c2ccc(Cl)cc2)oc2ccccc12	9	-5	i	21	-7	.
O=C(O)CCSCC(=O)c1ccc2c(c1)OCCO2	7	-5	i	7	.	.
O=C(O)c1oc(C(=O)O)c(C(=O)O)c1C(=O)O	11	.	.	57	.	i
COc1ccc(C2=NN(C(=O)c3cccs3)C(O)(C(F)(F)F)C2)cc1 (centres undefined)	3	-25	i	98*	13	+
O=C(O)c1cc2c(ccc3ccccc32)oc1=O	4	-94	i	5	0	.
CN(c1ccccc1)C1CCCCC1NS(=O)(=O)c1ccc(Cl)cc1 (centres undefined)	6	-16	i	66*	24	+
Cc1ccc(Oc2nc3ccccc3n3cccc23)cc1	9	-14	i	60	4	.
Cc1c(NC(=O)Nc2ccccc2Cl)c(=O)n(-c2ccccc2)n1C	5	-25	i	24	-16	.
Cc1ccc(Oc2nc(-c3ccccc3)ncc2S(C)(=O)=O)cc1	15	-31	i	75*	.	i
CC(C)n1cc(NC(=O)C2CC(c3cccc(Br)c3)=NO2)cn1 (centres undefined)	10	-15	i	-28	.	.
O=C(c1ccco1)N(Cc1cccc([N+](=O)[O-])c1)c1ccc(Br)cc1	2	-14	i	66*	1	+
Cc1ccccc1CSCC(=O)Nc1ccccc1-c1ccccc1	0	-8	i	81*	19	+
CCN1C(=O)/C(=C2\SC(=S)N(CC3CCCO3)C2=O)c2ccccc21 (centres undefined)	8	-30	i	29	.	.
CCN(CC)C(=O)c1cc(Cl)ccc1NC(=O)c1ccco1	9	-16	i	-23	-4	.
O=C1CC(c2ccc(Cl)cc2)CC(=O)C1CS(=O)(=O)c1ccccc1 (centres undefined)	4	-5	i	-10	-16	.
Cc1ccc(S(=O)(=O)N(C)c2c(C)ccc(S(=O)(=O)N3CCN(C)CC3)c2C)cc1	9	-20	.	29	-3	.
CC(=O)Nc1ccc(S(=O)(=O)N2CCN(CCC#N)CC2)cc1	5	-32	i	-1	.	.
Cc1ccc(-c2csc(=S)n2CC(=O)OCC(=O)NC(C)C(C)C)cc1 (centres undefined)	8	-24	i	-25	.	.
CCCC(=O)O[C@H]1C[C@@H](C)N(C(=O)c2ccccc2)c2ccc(C)cc21	6	-2	i	76*	-12	i
Oc1ccc(/C=N/N2CCN(C3c4ccccc4-c4ccccc43)CC2)cc1	14	-19	i	10	-5	.
CCOP(=O)(OCC)c1nc(-c2ccccc2Cl)oc1N1CCOCC1	8	-15	i	6	.	.
SMILES	PGE2 EP2 inh	Furin inh	HSV augment	EP2 modulator	Pf gamet viab	EP2 cAMP induct
C#CCOc1ccc(/C=C2\C(=O)NC(=O)N(c3ccc(O)cc3)C2=O)cc1	9	.	.	-29	.	.
CC(C)(C)NC(=O)NC(=O)CN1CCN(Cc2ccccc2)CC1	14	-21	i	-23	30	.
Fc1ccc(C(c2ccc(F)cc2)N2CCN(C/C=C/c3ccccc3)CC2)cc1	8	-9	i	46	.	i
CC(C)Cc1nc(N2CCCCC2)c(C#N)c2c1CCC2	17	-12	i	89*	.	i
Cc1cccc(Nc2nc(NCc3ccco3)c3ccccc3n2)c1	35	-7	i	-91	-2	.
CCOC(=O)CC(=O)CSc1nc(-c2ccc3c(c2)OCO3)cc(C(F)(F)F)c1C#N	7	-21	?	68*	.	i
COc1cnc(N(C)C)nc1Sc1cccc(Cl)c1	11	-21	i	76*	.	+
Cc1ccc(C2CC2c2n[nH]c(=S)n2-c2ccc(C)cc2)cc1 (centres undefined)	2	6	i	58	.	i
O=C(CN1CCCCCC1)Nc1ccccc1Oc1ccccc1	9	-28	i	70*	4	+
C#CCn1c(S(=O)(=O)Cc2ccccc2Cl)nc(-c2ccccc2)c1-c1ccccc1	3	-26	i	72*	.	+
CCn1nc(C)cc1C(=O)Sc1cccc(Cl)c1	7	-13	i	38	4	.
Cc1cccc(NS(=O)(=O)c2cccs2)n1	8	-27	i	4	8	.
CC(/C=C1\SC(=S)N(C(C(=O)O)C(C)C)C1=O)=C\c1ccccc1 (centres undefined)	10	-10	i	61*	-6	+
O=C(Nc1ccccc1N1CCCC1)c1cc2ccccc2o1	.	-7	.	91*	1	+
COc1ccc(S(=O)(=O)N(C)C)cc1NCC(=O)Nc1ccc(Br)cc1F	8	-10	i	-12	14	.
CCCC1=C(C(=O)OCC)C(c2cccs2)C(C#N)=C(N)O1 (centres undefined)	11	-22	i	63*	.	i
COc1ccc2c(-c3ccccc3)cc(N3CCOCC3)nc2c1	12	-13	i	77*	.	+
Cc1ccc(-c2cc3nn(-c4ccccc4)c(N)c3c(=O)o2)cc1	21	-9	i	66*	-6	i
COC1(C)CC2C(CC1OC(=O)c1cc([N+](=O)[O-])cc([N+](=O)[O-])c1)C2(C)C (centres undefined)	10	-18	i	72*	9	+
COC(=O)c1n[nH]nc1-c1ccccc1	5	-15	i	18	-34	.
CC(=O)N1c2ccccc2C(C)(c2ccccc2)CC1(C)C (centres undefined)	8	0	i	78*	.	+
CCN1CCN(Cc2nc3c(c(=O)[nH]c(=O)n3C)n2Cc2ccccc2Cl)CC1	10	-12	i	.	.	.
CCC1(C)Cc2ccccc2-c2nc3n(c(=O)c21)CCS3 (centres undefined)	12	2	i	79*	.	+
CCc1nc(SCC(=O)Nc2nc3c(s2)CCCC3)c2ccccc2n1	12	-14	i	87*	-16	i
CCCNC(=O)COC(=O)c1ccc(S(=O)(=O)N2CCCC2)cc1	4	-22	i	8	10	.
CCN(CC)CCN1C(=O)c2cccc3cc(N)cc(c23)C1=O	38	-9	i	7	.	i
O=C(CSc1ncnc2c1oc1ccccc12)Nc1ccccc1F	15	-16	i	76*	.	i
c1ccc(Nc2nc(N3CCOCC3)nc(N3CCOCC3)n2)cc1	4	-32	i	28	-15	.
O=c1[nH]ncc2c3ccccc3n(Cc3cccc(Cl)c3)c12	8	-23	i	60	1	i
